Results reported in PubChem BioAssay (NCI).
About 79,000 compounds went through this panel and 15% of them were active in at least one assay; those are over-represented in the sample as a whole. Calls of active or inactive are those of the source. No stated cut-off is given here; in the data, active means growth inhibition above about 70%; inactive means the rest.

Experiments:
[1] = NCI Yeast Anticancer Drug Screen. Data for the rad50 strain (AID 155);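 further: 0% = growth of vehicle-only cultures of the same strain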; conditions: S. cerevisiae rad50 strain growth inhibition; at 50.0 µM; active compounds read high
Summary of the method: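 Readout: growth inhibition relative to vehicle-treated cultures. Compound exposure was carried out in a genetically defined yeast strain deficient in DNA damage repair.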

[2] = NCI Yeast Anticancer Drug Screen. Data for the mec2-1 strain (AID 157); conditions: S. cerevisiae mec2-1 strain, at 50.0 µM, active compounds read high
Summary of the method: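 mec2-1 yeast strain, carrying an alteration in DNA damage repair or cell cycle control, was exposed to compounds; growth inhibition was measured relative to vehicle-treated controls.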

[3] = NCI Yeast Anticancer Drug Screen. Data for the sgs1 mgt1 strain (AID 161);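 further: 0% = growth of cultures given vehicle only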; conditions: S. cerevisiae sgs1 mgt1 strain, at 50.0 µM, active compounds read high
Summary of the method: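 Compounds are added to genetically altered yeast, and growth is compared with cultures given vehicle alone to give percent inhibition.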

[4] = NCI Yeast Anticancer Drug Screen. Data for the cln2 rad14 strain (AID 165);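 further: 0% = growth equal to vehicle treated cultures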; conditions: S. cerevisiae cln2 rad14 strain, at 50.0 µM, active compounds read high
Summary of the method: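 Yeast carrying cln2 and rad14 alterations (cell cycle control and DNA damage repair) were exposed to compounds. Growth inhibition was measured against vehicle-treated controls.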

[5] = NCI Yeast Anticancer Drug Screen. Data for the bub3 strain (AID 167); conditions: S. cerevisiae bub3 mutant strain, at 50.0 µM, active compounds read high
Summary of the method: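 Readout: yeast growth inhibition, expressed relative to vehicle-only wells. The test organism is a mutant strain from a panel with lesions in DNA repair or checkpoint genes.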

[6] = NCI Yeast Anticancer Drug Screen. Data for the mlh1 rad18 strain (AID 175); conditions: S. cerevisiae mlh1 rad18 strain growth inhibition; at 50.0 µM; active compounds read high
Summary of the method: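 Growth inhibition of the yeast strain was measured after compound exposure and expressed relative to vehicle-treated controls. The strain carries defined defects in DNA damage repair.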

Measured: growth inhibition

CC/C(=N/N(C)C)C(=O)O
inactive: [1] -29.4% | [2] -3.9% | [3] -5.3% | [4] -10.6% | [5] -17.1% | [6] -16.3%

CCN(CC)/C(C=[N+]=[N-])=N\C(N)=N\S(=O)(=O)c1ccc(OC)cc1
inactive: [1] -37.2% | [2] -13.9% | [3] -13.8% | [4] -28% | [5] 4.05% | [6] 13.4%

O=C1OCCC1(Cc1ccc(Cl)cc1)Cc1ccc(Cl)cc1
inactive: [1] -16.1% | [2] -22.9% | [3] -4.7% | [4] 10.4% | [5] 1.45% | [6] -3.05%

CCSCC1OC(n2cnc3c(=S)nc(N)[nH]c32)C(O)C1O (stereo unspecified)
inactive: [1] 15.2% | [2] 10.1% | [3] -0.75% | [4] 16.4% | [5] 11.8% | [6] 21.1%

CC(C)C(C(N)=O)C(C)(C)C (stereo unspecified)
inactive: [1] 1.1% | [2] 4.2% | [3] 14.9% | [4] 8.6% | [5] -7.5% | [6] -9.55%

C1=C(Oc2ccccc2)C2CC1C1CCCC21 (stereo unspecified)
inactive: [1] -7.85% | [2] -21.4% | [3] -2.65% | [4] 2.05% | [5] -5.95% | [6] 1.85%

[Cl-].[Nd+3].[O-]/N=C(\c1ccccc1)c1ccccn1.[O-]/N=C(\c1ccccc1)c1ccccn1.[O-]/N=C(\c1ccccc1)c1ccccn1
inactive: [1] 50.1% | [2] 35.4% | [3] 42.6% | [4] 25.2% | [5] 47% | [6] 58%

CCOC(=O)C1C(c2ccc(Cl)cc2Cl)NC(c2ccc(C)cc2)C(C(=O)OC)S1(=O)=O (stereo unspecified)
inactive: [1] 13% | [2] -9.8% | [3] -8.85% | [4] 27.3% | [5] -5.1% | [6] 27.1%

Cc1ccccc1C1OC2=C(Nc3ccc(Cl)cc3N2)C1=O (stereo unspecified)
inactive: [1] 15.6% | [2] -1.65% | [3] 10.3% | [4] 9.85% | [5] -11.8% | [6] 25.2%

CC(C)CCC[C@@H](C)[C@H]1CC[C@H]2C3=CC=C4C[C@H](OC(=O)c5ccccc5)CC[C@]4(C)[C@H]3CC[C@]12C
inactive: [1] 0.4% | [2] 5.5% | [3] 11% | [4] 3.7% | [5] -1.25% | [6] -10.2%

COc1cccc(-n2cnc3c(SC)ncnc32)c1
inactive: [1] 8.8% | [2] 3.9% | [3] 4.75% | [4] -27.9% | [5] 19.1% | [6] 1.6%

S=c1[nH]nc(SCc2ccc(Cl)cc2Cl)c2[nH]cnc12
inactive: [1] -2.15% | [2] 1.4% | [3] 11.4% | [4] -32.4% | [5] -0.5% | [6] -6%

COc1ccc(CNc2cc(OC)c(OC)c(OC)c2)cc1
inactive: [1] -49.1% | [2] -36.7% | [3] -9.55% | [4] 9.25% | [5] -20.4% | [6] -33.1%

NCC(N)C(O)C(O)C(O)CO (stereo unspecified)
inactive: [1] 5.65% | [2] -2.25% | [3] -2.85% | [4] -43.1% | [5] -16.4% | [6] 2.7%

CN(C)C(=O)Nc1cccc(OC(=O)NCCCl)c1
inactive: [1] 6.55% | [2] 52.5% | [3] 30.7% | [4] 0.9% | [5] 41% | [6] 20.7%

Cc1cccc(C)c1NC(=O)Oc1ccc(Cl)cc1Cc1ccccc1
active: [1] 98.5% | [2] 99.5% | [3] 99.6% | [4] 98.9% | [5] 99.3% | [6] 99.3%

O=C(O)Cc1cc2cccc([N+](=O)[O-])c2[nH]1
inactive: [1] 1.4% | [2] 6.65% | [3] 8.75% | [4] -1.85% | [5] -16.1% | [6] 9.2%

CN1C(c2ccccc2)=C(C#N)C(=O)CC(c2ccccc2)N1C (stereo unspecified)
inactive: [1] 26.1% | [2] 11.6% | [3] 30.2% | [4] 14.8% | [5] 11.4% | [6] 21.2%

CC(O)CNC(C)(C)CN (stereo unspecified)
inactive: [1] -7.45% | [2] -15.5% | [3] -10.4% | [4] 4.4% | [5] -18.8% | [6] -4%

COC(=O)C1=C(C)NC(C)=C(C(=O)OC)C1c1cc2ccccc2n2nnnc12
inactive: [1] 26.7% | [2] 11.1% | [3] 31.2% | [4] -1.75% | [5] 7.5% | [6] 47.4%

CSC1(SC2=NCCN2)SC2(NCCN2)S1
inactive: [1] 1.75% | [2] -10.8% | [3] -41.6% | [4] -24.1% | [5] -1.55% | [6] -18.1%
